Screening results deposited in PubChem BioAssay by National Center for Advancing Translational Sciences (NCATS).
MCF10A rereplic – A quantitative high throughput screen for small molecules that induce DNA re-replication in MCF 10a normal breast cells; AID 624296, 2012; MCF 10A DNA re-replication, Hoechst nuclear intensity, 48 h; Potency, µM (series often up to 46.1 µM), for inactives: top-dose activity, positive = re-replication, hits mostly activators; 350,000 compounds, 2.9% hits; further: potency means the concentration at half of the fitted maximal effect; % of control where 0% means no effect; nearly all actives have a fitted effect of over 50% in size
SW480 rerep – A quantitative high throughput screen for small molecules that induce DNA re-replication in SW480 colon adenocarcinoma cells | SW480 DNA re-replication, Hoechst DNA content imaging, 48 h | Potency, µM (series often up to 46.1 µM), inactives show at the highest dose re-replication activation, hits mostly activators | 340,000 compounds, 1.8% hits; further: potency means the concentration at half of the fitted maximal effect; % of control where 0% means no effect; nearly all actives have a fitted effect of over 55% in size
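First, 250 cells per well were seeded. Next, compound or vehicle (23 nL) was pinned in, plates sat 48 hr at 37 C. Finally Hoechst was added for 40 min before fluorescence scanning.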
IL-1B inflam inh – qHTS for Inhibitors of Inflammasome Signaling: IL-1-beta AlphaLISA Primary Screen; THP-1 LPS/ATP IL-1B secretion, AlphaLISA, 16 h; stronger effect = lower value; activity change, % at 57.5 µM; 360,000 compounds, 4.7% hits; in the data active means activity change below about -50%; inconclusive means mostly about -30% to -49%; further: on the % scale 0 is the no-effect control and ±100 the full control effect
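Secreted IL-1B measured by AlphaLISA bead assay after 16 h compound exposure of THP-1 cells; compounds (final up to 57.5 uM) added 1 h before LPS (250 ng/mL) and ATP (1.25 mM) stimulation; lower signal means less secretion.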
ATXN2 expr inh – Primary qHTS for Inhibitors of ATXN expression | HEK-293 ATXN2-luciferase reporter, luminescence, 24 h | Potency, µM (series often up to 57 µM), without a hit: top-dose activity change, negative = inhibition, hits mostly inhibitors | 360,000 compounds, 0.72% hits | AID 1745845, 2022; further: potency means the concentration at half of the fitted maximal effect; on the % scale 0 is the no-effect control and ±100 the full control effect; nearly all actives have a fitted effect of over 55% in size
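qHTS (up to 57 uM final) was run with 24 h compound exposure of reporter cells at 37 °C. Each well was multiplexed: SteadyGlo luminescence measured ATXN2-luciferase expression after a fluorogenic Gly-Phe-AFC viability readout (25 uM final).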
PINK1 expr mod – A Quantitative High throughput Screen to Identify Chemical Modulators of PINK1 Expression; AID 624263, 2012; 410,000 compounds, 0.2% hits; Potency, µM (titrated, usually from 76.6 µM), without a hit: at the highest dose activation (PINK1 increase), actives largely listed as activators; PINK1 immunofluorescence, high-content cytometry, 24 h; active means well fitted activation curve with a large enough effect; inconclusive means small, poorly fitted or top-dose-only effect; cell line not stated here; further: potency means the concentration at half of the fitted maximal effect; % of control where 0% means no effect; nearly all actives have a fitted effect of over 65% in size
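Compound titrations (5 concentrations, 24 h) on a stable cell line; DMSO and CCCP controls. Endpoint: fixed-cell PINK1 immunofluorescence with mitochondrial, cell and nuclear markers, scanned by microplate cytometer.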
ATXN viability – Viability Counterscreen for Primary qHTS for Inhibitors of ATXN expression; 400,000 compounds, 0.49% hits; Potency, µM (doses to about 56.7 µM), actives largely listed as cytotoxic; AID 651635, 2014; S2 cells (HEK-293 line with an ATXN2-luciferase reporter) viability, CellTiter-Fluor protease fluorescence, 24 h; further: potency means the concentration at half of the fitted maximal effect; nearly all actives have a fitted effect of over 40% in size
Starred values were filed as active, the others as inactive; i = inactive; ? = inconclusive; · = no result given; [ ] = remark or other dose. Compounds with a hit are over-represented: about 7.1% of the library has one in this group of screens. Unless noted, the call rests on the fitted dose curve; in most records, active means well fitted curve in the direction sought with a large enough effect; inconclusive means small, poorly fitted or top-dose-only effect, or another doubt; inactive means no such curve, though single readings can be large; an effect the other way counts as inactive or inconclusive.

SMILES	MCF10A rereplic	SW480 rerep	IL-1B inflam inh	ATXN2 expr inh	PINK1 expr mod	ATXN viability
O=C(NCCN1CCNC1=O)c1ccc2sc([C@H]3C[C@H](O)[C@@H](CO)O3)nc2c1	·	·	-86.2*	1.5%	-0.5%	i
COc1cc(NC(=O)CCn2nc(C)c(S(=O)(=O)N3CCCCC3)c2C)cc(OC)c1OC	·	·	·	·	-0.2%	·
CC(C)N(C(=O)N1CCN(c2ccnc3cc(Cl)ccc23)CC1)C(C)C	16.4µM*	9.6%	-84.3*	25.1µM*	2.2%	?
CN1CCN(c2nc(-c3ccoc3)nc3ccccc23)CC1	·	·	·	·	-1.1%	·
CCN1c2ccccc2-n2cccc2C12CCN(C(=O)Nc1ccccc1Br)CC2	·	·	·	·	2.6%	·
COc1cc2nc(N(C)C)c(CNCc3nonc3C)cc2c(OC)c1OC	·	·	·	·	-0.2%	i
NS(=O)(=O)c1ccc(CCNCc2cc(Cl)ccc2OCc2ccccc2)cc1	-8.1%	1.1%	-99.9*	-34.8%	-0.5%	i
COc1ccc(NC(=O)c2cccc(NC(=O)c3ccccc3)c2)cc1	5.6%	-0.8%	?	3.5%	1.2%	i
Cc1nn(C)c(C(=O)Sc2ccccc2)c1[N+](=O)[O-]	68.5%	-2.4%	-13.2	-15.3%	-0.4%	i
O=C(NCCCN1CCOCC1)NC1CCCCC1	-6.3%	?	21.3	3.9%	-0.4%	i
Cc1ccc(CN(Cc2ccccn2)C(=O)Nc2ccc(C)c(C)c2)cc1	1.4%	?	-57.9*	19.5%	0.0%	i
N#C/C(=C\c1ccc(C(=O)O)cc1)c1nc2sc3c(c2c(=O)[nH]1)CCCC3	10.7%	1.0%	8.1	-4.1%	31.6µM*	i
Cc1ccc(C)c2[nH]c(=O)c(CN(CC3CCCO3)C(=S)NCc3ccco3)cc12 (stereo unspecified)	?	14.5%	-76.6*	15.4%	-0.9%	i
COc1ccccc1NC(=O)CSc1nc2c(sc3ccccc32)c(=O)n1CCN(C)C	12.0%	0.0%	-80.1*	-18.2%	3.3%	i
CCOC(=O)C(C)N1C(=O)S/C(=C\c2ccc(-c3ccccc3C(=O)O)o2)C1=O (stereo unspecified)	-7.7%	?	2.5	·	0.8%	i
NC(c1csc(Nc2cc(NCCCO)ncn2)n1)c1ccccc1Cl (stereo unspecified)	·	·	-55.9*	-21.0%	7.2%	i
CC(=O)c1ccc(N2CCN(C(=O)c3cn(C)c(=O)c4c3c3ccccc3n4C)CC2)cc1	·	·	·	37.4%	4.0%	i
C/C(=N\NC(=O)c1cc(-c2cccs2)nc2ccccc12)c1ccccn1	?	1.64µM*	189.7	2.82µM*	0.7%	i
COc1ccc(C)c2sc(N(CCCN(C)C)C(=O)CS(=O)(=O)c3ccc(F)cc3)nc12	3.66µM*	-20.1%	?	-24.2%	13.3%	i
CCOC(=O)C1=C(CSCc2ccccc2)NC(=O)NC1c1cc(C)ccc1C (stereo unspecified)	?	?	-51.3*	?	-2.9%[38.3 µM]	i
O=C(Cn1nnc(-c2ccccc2-n2cnnn2)n1)c1ccccc1	18.4µM*	-20.1%	2.0	10.8%	·	i
Cc1ccc2[nH]cc(C(=O)CCl)c2c1	?	?	-100.7*	?	-4.3%	?
CCOc1cc(/C=C/c2ccc3cccc([N+](=O)[O-])c3n2)cc(Cl)c1O	26.1%	16.2%	7.9	-11.1%	6.4%	?
Cc1cc(/C=C2\C(=N)N3C(SCc4ccccc4)=NSC3=NC2=O)c(C)n1Cc1ccccc1	11.3%	-4.4%	32.3	-5.0%	6.2%[38.3 µM]	?
COc1ccc(/C=C/c2ccc3ccccc3[n+]2C)cc1OC	-7.9%	-29.2%	-5.6	·	9.8%	i
